# Experimental data: PubChem BioAssay (NCATS)
# Results filed as inconclusive are left out. Where a call stands in place of a potency, no number is given. Calls of active or inactive are those of the source. The call rests on the fitted dose curve; in most records, active means well fitted curve in the direction sought with a large enough effect; inconclusive means small, poorly fitted or top-dose-only effect, or another doubt; inactive means no such curve, though single readings can be large; an effect the other way counts as inactive or inconclusive.
# Tested on: not listed separately
# Experiment: qHTS for Inhibitors of the Aldehyde Dehydrogenase Family (ALDH1A2, ALDH1A3, ALDH2, ALDH3A1) (AID 2061307); further: nearly all actives have a fitted effect of over 50% in size; on potency: test system not described further here
# Conditions: ALDH inhibition qHTS; series mostly up to 50.3 µM
# Potency means the concentration at half of the fitted maximal effect.
row,Structure (SMILES),Potency
1,NC(=O)c1cccc(-c2cc(OC(=O)NC3CCCCC3)ccc2O)c1,10.1 µM (active)
2,CC(=O)N(O)CCCCCN1C(=O)CCC1=O,inactive
3,O=C1C(c2c(O)[nH]c3ccccc23)=Nc2ccccc21,inactive
4,CNC(=O)c1cc(Oc2ccc(NC(=O)c3cccc(C(F)(F)F)c3)cc2)ccn1,6.34 µM (active)
5,O=C1Nc2ccccc2-c2nc3ccccc3c(=O)n2-c2c(O)cccc21,inactive
6,NC1(c2ccc(NC(=O)c3ccnc(-c4cc(C(=O)O)ccn4)c3)cc2)CC1,inactive
7,CC(C(=O)O)c1ccc2c(c1)CC(=O)c1ccccc1S2 (stereo not given),inactive
8,COc1cc(/C=C/C(=O)O[C@H]2[C@H](OC(=O)/C=C/c3cc(OC)c(O)c(OC)c3)O[C@H](CO[C@@H]3O[C@H](CO)[C@@H](O)[C@H](O)[C@H]3O)[C@@H](O)[C@@H]2O)ccc1O,inactive
9,CN1CCN(C2=Nc3ccccc3Nc3ccc(O)cc32)CC1,inactive
10,CNC(=O)Nc1ccc(OC)c(NC(=O)NC(=O)c2cc(F)c(F)cc2Cl)c1,inactive
11,C/C(=N\N=C(N)N)c1cc(NC(=O)CCCCCCCCC(=O)Nc2cc(/C(C)=N/N=C(N)N)cc(/C(C)=N/N=C(N)N)c2)cc(/C(C)=N/N=C(N)N)c1,inactive
12,CCOc1ccc2ccccc2c1C(=O)N[C@@H]1C(=O)N2[C@@H]1SC(C)(C)[C@@H]2C(=O)O,inactive
13,C=CC(=O)N1CCCN(c2cc(NCCC(=O)O)nc(-c3ccccn3)n2)CC1,inactive
14,CC(=O)OCC(=O)[C@@]1(O)[C@H](C)C[C@H]2[C@@H]3C=C(C)C4=Cc5c(cnn5-c5ccccc5)C[C@]4(C)[C@@H]3[C@@H](O)C[C@@]21C,inactive
15,COc1cc(NC(=O)c2ccccn2)ccc1Cl,inactive
16,OC[C@@]1(O)CO[C@@H](OC[C@H]2O[C@@H](Oc3ccccc3)[C@H](O)[C@@H](O)[C@@H]2O)[C@@H]1O,inactive
17,CC(C)Nc1cc(-c2c[nH]c(C(=O)N[C@H](CO)c3cccc(Cl)c3)c2)c(Cl)cn1,inactive
18,Cc1nc2c(C#N)c[nH]n2c(=O)c1C(C)C,inactive
19,CCOc1ccc(Cc2nc(-c3c(C)nc4ccccn34)cs2)cc1,11.2 µM (active)
20,CCC[C@H](N[C@@H](C)C(=O)N1[C@H](C(=O)O)C[C@@H]2CCCC[C@@H]21)C(=O)O,inactive

row,Structure (SMILES),Potency
1,C=C1CC23CC1CCC2C12OC(=O)C(C)(CCC1O)C2C3C(=O)O (stereo not given),inactive
2,CCOc1ccc(Nc2nc(-c3c(C)nc4ccccn34)cs2)cc1,7.94 µM (active)
3,CC(C)(Cc1ccccc1)NCC(O)c1ccc(O)c(NS(C)(=O)=O)c1 (stereo not given),inactive
4,S=C(c1ccc(-c2ccc(Cl)c(Cl)c2)o1)N1CCCCC1,12.7 µM (active)
5,O=C(CCCCCCNC(=O)c1cnc(N(c2ccccc2)c2ccccc2)nc1)NO,inactive
6,CSC(=O)OCC1=C[C@@H]2OC(=O)C3=CO[C@@H](O[C@@H]4O[C@H](CO)[C@@H](O)[C@H](O)[C@H]4O)[C@H]1[C@@H]32,inactive
7,O=C(OCC1=C[C@@H](O)[C@@H]2C=CO[C@@H](O[C@@H]3O[C@H](CO)[C@@H](O)[C@H](O)[C@H]3O)[C@H]12)c1ccc(O)cc1,inactive
8,C=C(C)C(=O)O[C@H]1[C@H]2C(=C)C(=O)O[C@@H]2/C=C(\CO)CC/C=C(/C=O)[C@@H]1O,inactive
9,COc1cc(/C=C/C(=O)OC[C@H]2O[C@@H](OC3OC=C(C(=O)O)C4C(O)CC(C)(O)C34)[C@H](O)[C@@H](O)[C@@H]2O)cc(OC)c1O (stereo not given in full),inactive
10,CN(C)c1cccc(-c2c3c(=O)n(-c4ccccc4Cl)[nH]c3cc(=O)n2C)c1,inactive
11,NCCCCN(Cc1nc2ccccc2[nH]1)[C@H]1CCCc2cccnc21,inactive
12,COc1cc(/C=C/c2cc(O)cc(O[C@@H]3O[C@H](CO)[C@@H](O)[C@H](O)[C@H]3O)c2)ccc1O,inactive
13,C=C1CC[C@H]2[C@@](C)(CCC(OC3OC(CO)C(O)C(O)C3O)[C@@]2(C)CO)C1C(=O)CC1=CCOC1=O (stereo not given in full),inactive
14,CC1(C)[C@H](C(=O)O)N2C(=O)C[C@H]2S1(=O)=O,inactive
15,CC1(COc2ccc3c(c2)ncn3-c2ccc3cccc(N4CCC(N)CC4)c3n2)COC1,inactive
16,CC(C)c1c(-c2cnn(C(C)(C)C)c2)nc2c(C#N)c[nH]n2c1=O,inactive
17,COc1ccc(NC(=O)N2CCc3c2ccc2ccccc32)cc1N1CCN(C)CC1,inactive
18,COc1cc2nc(N3CCCC3)nc(NCCCCCN3CCCC3)c2cc1OC,inactive
19,C/C=C1\[C@H](O[C@@H]2O[C@H](CO)[C@@H](O)[C@H](O)[C@H]2O)OC=C(C(=O)OC)[C@H]1CC(=O)OC[C@H]1O[C@@H](OCCc2ccc(O)cc2)[C@H](O)[C@@H](O)[C@@H]1O,inactive
20,CC1CCC23COC(=O)C2=CC(O)CC3C1(C)CCC1=CC(O)OC1=O (stereo not given),inactive

# Biological target: Aldehyde dehydrogenase, mitochondrial (Homo sapiens) (UniProt P05091)
# Experiment: qHTS for Inhibitors of the Aldehyde Dehydrogenase Family (ALDH2) Primary screen (AID 2061308); further: nearly all actives have a fitted effect of over 55% in size
# Conditions: ALDH2 enzyme inhibition qHTS, 1536-well; series mostly up to 56 µM
row,Structure (SMILES),Potency
1,NC(=O)c1cccc(-c2cc(OC(=O)NC3CCCCC3)ccc2O)c1,inactive
2,CC(=O)N(O)CCCCCN1C(=O)CCC1=O,inactive
3,O=C1C(c2c(O)[nH]c3ccccc23)=Nc2ccccc21,inactive
4,CNC(=O)c1cc(Oc2ccc(NC(=O)c3cccc(C(F)(F)F)c3)cc2)ccn1,inactive
5,O=C1Nc2ccccc2-c2nc3ccccc3c(=O)n2-c2c(O)cccc21,inactive
6,NC1(c2ccc(NC(=O)c3ccnc(-c4cc(C(=O)O)ccn4)c3)cc2)CC1,inactive
7,CC(C(=O)O)c1ccc2c(c1)CC(=O)c1ccccc1S2 (stereo not given),inactive
8,COc1cc(/C=C/C(=O)O[C@H]2[C@H](OC(=O)/C=C/c3cc(OC)c(O)c(OC)c3)O[C@H](CO[C@@H]3O[C@H](CO)[C@@H](O)[C@H](O)[C@H]3O)[C@@H](O)[C@@H]2O)ccc1O,inactive
9,CN1CCN(C2=Nc3ccccc3Nc3ccc(O)cc32)CC1,inactive
10,CNC(=O)Nc1ccc(OC)c(NC(=O)NC(=O)c2cc(F)c(F)cc2Cl)c1,inactive
11,C/C(=N\N=C(N)N)c1cc(NC(=O)CCCCCCCCC(=O)Nc2cc(/C(C)=N/N=C(N)N)cc(/C(C)=N/N=C(N)N)c2)cc(/C(C)=N/N=C(N)N)c1,inactive
12,CCOc1ccc2ccccc2c1C(=O)N[C@@H]1C(=O)N2[C@@H]1SC(C)(C)[C@@H]2C(=O)O,inactive
13,C=CC(=O)N1CCCN(c2cc(NCCC(=O)O)nc(-c3ccccn3)n2)CC1,inactive
14,CC(=O)OCC(=O)[C@@]1(O)[C@H](C)C[C@H]2[C@@H]3C=C(C)C4=Cc5c(cnn5-c5ccccc5)C[C@]4(C)[C@@H]3[C@@H](O)C[C@@]21C,inactive
15,COc1cc(NC(=O)c2ccccn2)ccc1Cl,inactive
16,OC[C@@]1(O)CO[C@@H](OC[C@H]2O[C@@H](Oc3ccccc3)[C@H](O)[C@@H](O)[C@@H]2O)[C@@H]1O,inactive
17,CC(C)Nc1cc(-c2c[nH]c(C(=O)N[C@H](CO)c3cccc(Cl)c3)c2)c(Cl)cn1,inactive
18,Cc1nc2c(C#N)c[nH]n2c(=O)c1C(C)C,inactive
19,CCOc1ccc(Cc2nc(-c3c(C)nc4ccccn34)cs2)cc1,inactive
20,CCC[C@H](N[C@@H](C)C(=O)N1[C@H](C(=O)O)C[C@@H]2CCCC[C@@H]21)C(=O)O,inactive

row,Structure (SMILES),Potency
1,C=C1CC23CC1CCC2C12OC(=O)C(C)(CCC1O)C2C3C(=O)O (stereo not given),inactive
2,CCOc1ccc(Nc2nc(-c3c(C)nc4ccccn34)cs2)cc1,inactive
3,CC(C)(Cc1ccccc1)NCC(O)c1ccc(O)c(NS(C)(=O)=O)c1 (stereo not given),inactive
4,S=C(c1ccc(-c2ccc(Cl)c(Cl)c2)o1)N1CCCCC1,22.4 µM (active)
5,O=C(CCCCCCNC(=O)c1cnc(N(c2ccccc2)c2ccccc2)nc1)NO,inactive
6,CSC(=O)OCC1=C[C@@H]2OC(=O)C3=CO[C@@H](O[C@@H]4O[C@H](CO)[C@@H](O)[C@H](O)[C@H]4O)[C@H]1[C@@H]32,inactive
7,O=C(OCC1=C[C@@H](O)[C@@H]2C=CO[C@@H](O[C@@H]3O[C@H](CO)[C@@H](O)[C@H](O)[C@H]3O)[C@H]12)c1ccc(O)cc1,inactive
8,C=C(C)C(=O)O[C@H]1[C@H]2C(=C)C(=O)O[C@@H]2/C=C(\CO)CC/C=C(/C=O)[C@@H]1O,inactive
9,COc1cc(/C=C/C(=O)OC[C@H]2O[C@@H](OC3OC=C(C(=O)O)C4C(O)CC(C)(O)C34)[C@H](O)[C@@H](O)[C@@H]2O)cc(OC)c1O (stereo not given in full),inactive
10,CN(C)c1cccc(-c2c3c(=O)n(-c4ccccc4Cl)[nH]c3cc(=O)n2C)c1,inactive
11,NCCCCN(Cc1nc2ccccc2[nH]1)[C@H]1CCCc2cccnc21,inactive
12,COc1cc(/C=C/c2cc(O)cc(O[C@@H]3O[C@H](CO)[C@@H](O)[C@H](O)[C@H]3O)c2)ccc1O,inactive
13,C=C1CC[C@H]2[C@@](C)(CCC(OC3OC(CO)C(O)C(O)C3O)[C@@]2(C)CO)C1C(=O)CC1=CCOC1=O (stereo not given in full),inactive
14,CC1(C)[C@H](C(=O)O)N2C(=O)C[C@H]2S1(=O)=O,inactive
15,CC1(COc2ccc3c(c2)ncn3-c2ccc3cccc(N4CCC(N)CC4)c3n2)COC1,inactive
16,CC(C)c1c(-c2cnn(C(C)(C)C)c2)nc2c(C#N)c[nH]n2c1=O,inactive
17,COc1ccc(NC(=O)N2CCc3c2ccc2ccccc32)cc1N1CCN(C)CC1,inactive
18,COc1cc2nc(N3CCCC3)nc(NCCCCCN3CCCC3)c2cc1OC,inactive
19,C/C=C1\[C@H](O[C@@H]2O[C@H](CO)[C@@H](O)[C@H](O)[C@H]2O)OC=C(C(=O)OC)[C@H]1CC(=O)OC[C@H]1O[C@@H](OCCc2ccc(O)cc2)[C@H](O)[C@@H](O)[C@@H]1O,inactive
20,CC1CCC23COC(=O)C2=CC(O)CC3C1(C)CCC1=CC(O)OC1=O (stereo not given),inactive
